45 compounds from publication PMC4336329 (PLoS ONE, 2015) can be followed below.

Among all 310,000 compounds or so, about 14,000 (4.5%) showed an effect of 50% or more. The effect is printed as a negative number. This excerpt belongs to a sample that is enriched for strong results.
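Further: peak tail current of the secondary pulse compared with the same well before compound.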

In this test the target is human ether-à-go-go-related gene (hERG) potassium channel (human, UniProt Q12809). The experiment in a line: primary screen, population patch clamp on CHO cells stably expressing hERG; higher = less effect of the substance.
Chain of human ether-à-go-go-related gene (hERG) potassium channel (Q12809 whole entry, looked up): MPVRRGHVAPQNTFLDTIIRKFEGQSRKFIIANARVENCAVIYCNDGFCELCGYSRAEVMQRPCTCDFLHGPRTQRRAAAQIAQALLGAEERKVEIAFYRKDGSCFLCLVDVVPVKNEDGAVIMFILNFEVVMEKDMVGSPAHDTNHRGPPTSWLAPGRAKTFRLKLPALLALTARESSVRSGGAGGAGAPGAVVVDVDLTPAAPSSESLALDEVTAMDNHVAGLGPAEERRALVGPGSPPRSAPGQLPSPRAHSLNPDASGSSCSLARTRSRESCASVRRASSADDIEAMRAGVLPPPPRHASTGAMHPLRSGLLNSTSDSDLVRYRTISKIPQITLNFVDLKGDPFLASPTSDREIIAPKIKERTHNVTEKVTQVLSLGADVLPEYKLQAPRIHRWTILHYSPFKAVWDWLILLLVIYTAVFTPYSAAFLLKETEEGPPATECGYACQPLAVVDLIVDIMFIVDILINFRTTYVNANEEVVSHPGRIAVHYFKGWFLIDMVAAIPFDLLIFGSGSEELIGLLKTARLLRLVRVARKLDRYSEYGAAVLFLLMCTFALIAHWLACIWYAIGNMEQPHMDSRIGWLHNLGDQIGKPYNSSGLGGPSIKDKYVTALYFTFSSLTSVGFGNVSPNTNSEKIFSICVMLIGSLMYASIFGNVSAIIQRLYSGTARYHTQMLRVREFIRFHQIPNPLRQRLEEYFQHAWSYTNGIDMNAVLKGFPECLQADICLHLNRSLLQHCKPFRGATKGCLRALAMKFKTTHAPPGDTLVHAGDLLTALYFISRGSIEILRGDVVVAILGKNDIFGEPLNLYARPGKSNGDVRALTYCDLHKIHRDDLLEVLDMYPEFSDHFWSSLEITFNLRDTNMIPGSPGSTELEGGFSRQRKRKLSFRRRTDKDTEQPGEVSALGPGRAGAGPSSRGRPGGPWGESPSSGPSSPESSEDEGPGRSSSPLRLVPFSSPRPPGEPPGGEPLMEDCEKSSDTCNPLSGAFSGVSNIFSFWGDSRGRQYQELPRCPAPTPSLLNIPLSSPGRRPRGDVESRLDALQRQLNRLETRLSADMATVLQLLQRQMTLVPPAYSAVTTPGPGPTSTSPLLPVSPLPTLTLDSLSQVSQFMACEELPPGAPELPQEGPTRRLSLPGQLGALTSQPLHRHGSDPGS
With `CCCCCCCCCCOC(=O)Cn1c(COc2cccc(C)c2)[n+](C)c2ccccc21.[Cl-]`, the “hERG current change (%, negative = inhibition) at 10uM” value was -76%.
As to `Cn1c(SCc2ccc([N+](=O)[O-])cc2)nnc1-c1cccnc1`, the “hERG current change (%, negative = inhibition) at 10uM” value was -18%.
As for `COc1ccc(C(CNC(=O)COc2ccc([N+](=O)[O-])cc2)N2CCCCC2)cc1` (stereo not drawn), the figure is -69.9%; as for `Br.CCn1c(=N)n(Cc2ccccc2F)c2ccccc21`, -37.5%.
As to `O=C(NCCN1CCOCC1)c1ccc2c(c1)N(Cc1ccccc1F)C(=O)c1ccccc1S2`, the “hERG current change (%, negative = inhibition) at 10uM” value amounted to -27%.
For `O=C(Nc1ccc(-c2nc3ccccc3s2)c(O)c1)C1=COCCO1`, the “hERG current change (%, negative = inhibition) at 10uM” value was -73.1%.
For `CCOC(=O)C1=C(C)NC(=O)C(C(N)=O)C12CCCCC2` (stereo not drawn), the “hERG current change (%, negative = inhibition) at 10uM” value is given as 12.4%.
For `CCC(=O)N1N=C(c2ccc(NS(=O)(=O)CC)cc2)CC1c1ccc(C)cc1` (stereo not drawn) the value was -14.1%.
For `COc1ccc(CN2CCN(CCc3ccccc3)C(CCO)C2)c(Cl)c1OC` (stereo not drawn) the value was -60.1%.
Turning to `CC(NC(=O)c1ccc(Cl)cc1)c1nnc(SCC(=O)NC2=NCCS2)n1C` (stereo not drawn), the “hERG current change (%, negative = inhibition) at 10uM” value is recorded as 22.3%.
As for `Cl.Nc1ccc2c(c1)oc1ccccc12`, the figure is 4.15%.
As for `COCCNc1ccc(S(=O)(=O)N2CCCC2)cn1`, the figure is 13.2%.
As to `CCOC(=O)CC(=O)CSc1ccc2nnc(-c3cccc(F)c3)n2n1`, the “hERG current change (%, negative = inhibition) at 10uM” value is given as -72.2%.
For `Cn1c(=O)c2c(nc(N/N=C/c3ccncc3)n2Cc2ccccc2)n(C)c1=O` the value was -28.8%; for `Cc1cc(S(=O)(=O)Nc2ccc(C(=O)NCCCN3CCCC3=O)cc2)ccc1F`, 8.37%.
For `Cc1cccc(NC(=O)c2ccccc2NC(=O)Cc2ccccc2)c1C` the value was 4.93%.
Turning to `COc1ccc(NC(=O)c2nc[nH]c2C(=O)N2CCN(c3ccccc3)CC2)cc1`, the “hERG current change (%, negative = inhibition) at 10uM” value is on record as 3.64%.
As for `O=C1c2ccccc2C(=O)N1CNc1ccccc1`, the figure is 18.7%; as for `Cc1cc(-c2ccccc2)cc(-c2ccccc2)[n+]1CCc1ccccc1.[O-][Cl+3]([O-])([O-])[O-]`, -76.5%.
With `O=C(CCn1nnc(-c2cccs2)n1)NC1CCCCC1`, the “hERG current change (%, negative = inhibition) at 10uM” value is reported as 2.79%.
For `CC1=C(C)C(OCCBr)N(c2cc(O)c(Cl)cc2F)C1=O` (stereo not drawn) the value was 4.66%; for `NC(=O)CC(NC(=O)c1ccc(Br)cc1)c1ccc(N2CCN(c3ccc(F)cc3)CC2)c([N+](=O)[O-])c1` (stereo not drawn), 6.16%; for `Cc1cc(C)c2nc(NC(=O)c3ccc4c(=O)n5c(nc4c3)CCCCC5)sc2c1`, 13.9%.
As for `CC(=O)c1cccc(NC(=O)c2ccc3c(c2)C(=O)N(Cc2cccnc2)C3=O)c1`, the figure is -9.85%; as for `CCN(CC)CCN(C(=O)c1ccc(S(=O)(=O)N(C)C2CCCCC2)cc1)c1nc2c(C)cccc2s1.Cl`, -13.9%; as for `COc1c(C=O)cc2c3c1CCCN3CCC2`, 23.3%.
For `Cc1ccc(C2=NN(C(=O)CSc3nnnn3C)C(c3ccco3)C2)cc1` (stereo not drawn) the value was 17.1%.
`COc1ccccc1CN(C)C(=O)c1cc(C)nc2ccccc12`: the “hERG current change (%, negative = inhibition) at 10uM” value is -65.1%.
As for `O=C(N/C(=C/c1cccs1)C(=O)N1CCOCC1)c1ccco1`, the figure is -1.03%.
As for `Cc1ccccc1NC(=O)CSc1nc(-c2ccccc2)cc(=O)[nH]1`, the figure is 24.9%; as for `O=C(c1ccc(NS(=O)(=O)c2ccccc2)cc1)N1CCCCCC1`, -11.9%; as for `Cc1cccc(OCC(=O)N/N=C2/SCC(=O)N2Cc2ccco2)c1`, -25.4%.
For `c1ccc(CCc2cn(C[C@H]3CC[C@@H]([C@@H]4CC[C@H](Cn5cc(CCc6ccccc6)nn5)O4)O3)nn2)cc1` the value was -38.2%; for `Cc1cc(S(=O)(=O)NCCc2ccccc2)ccc1-n1cnnn1`, -17.1%.
As to `COc1cc2ncc(C(=O)c3ccccc3)c(N3CCN(Cc4ccccc4)CC3)c2cc1OC`, the “hERG current change (%, negative = inhibition) at 10uM” value was -12.9%.
As for `CCOC(=O)c1c(NC(NC(=O)C(C)C)C(Cl)(Cl)Cl)sc2c1CCC2` (stereo not drawn), the figure is 11%.
Turning to `O=C(NCCN1CCOCC1)c1ccc(CS(=O)(=O)c2ccc(Cl)cc2)o1`, the “hERG current change (%, negative = inhibition) at 10uM” value was -4.24%.
For `CCOC(=O)C1=C(N)N2C(=O)C(C)SC2=C(C(=O)OCC)C1c1cc(OC)c(OC)c(OC)c1` (stereo not drawn) the value was 1.27%.
For `CCOC(=O)N1CCN(C(=O)c2ccc(CNS(=O)(=O)c3ccc(OC)cc3)cc2)CC1` the value was -4.84%; for `NC1=C([N+](=O)[O-])C(c2ccc3c(c2)OCO3)c2c(c3ccccc3oc2=O)O1` (stereo not drawn), -21.3%; for `Cc1cc(C(=O)NCC(=O)OCC(=O)NCC2CCCO2)ccc1[N+](=O)[O-]` (stereo not drawn), 15.3%.
For `COc1ccc(CNCC(O)(c2ccc(F)cc2)c2ccc(F)cc2)cc1` the value was -67.3%; for `CCN(Cc1cnn(C)c1)Cc1nc(C(c2ccccc2)c2ccccc2)no1`, -18.2%.
With `Br.CCCCCCCCCn1ccc(=N)cc1`, the “hERG current change (%, negative = inhibition) at 10uM” value is given as -66%.
For `CCOC(=O)Cc1cc(OC)c(OC)cc1Cc1cc(OC)c(OC)cc1CC(=O)OCC` the value was 9.74%.
